A selection: hits, their analogues and other compounds. The true share with any hit is near 7.1%.
M1 ag = agonists of M1 muscarinic receptor | B-score at 10 µM | AID 626 | actives 3% (n = 64,000) | CHO-M1 cells, Fluo-4 calcium fluorescence, agonist mode; hits give high values;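 active means fluorescence rise, raw or as B-score row- and column-corrected plate score, outside the 99.7% band of its plate's samples, either direction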
Cav32 inh = inhibitors of human Cav3.2 T-type calcium channel. O95180. actives 4% (n = 100,000). B-score at 10 µM. Cav3.2-expressing cells, Fluo-4 calcium fluorescence FDSS; hits give low values;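 active means single-dose well whose peak fluorescence ratio is a statistical outlier from its plate by either plate-standardised score or position-corrected B-score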
PTK2B oligo ant = antagonists of human Pyk2 oligomerization; Q14289; Q293 cells, Pyk2 FERM NanoBiT luminescence; hits give low values; z-score (the deposit names both 25 µM and 10 µM); actives 0.83% (n = 99,000);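 active means Z-score of -3 or lower, scaled per plate to the spread of control and sample wells; inactive means z-score above -3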;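 further: negative z-score means lost luminescence so less FERM oligomerization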
M1 antagonist = antagonists of rat M1 muscarinic receptor; P08482; actives 3.4% (n = 64,000); B-score at 10 µM; CHO-M1 cells, Fluo-4 calcium, ACh EC80 antagonist mode; hits give low values; AID 628;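 active means calcium fluorescence response, raw or row-and-column corrected B-score, differing from the plate sample mean either way at a set confidence level, mostly lower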
Target sequence (P08482 whole entry, looked up): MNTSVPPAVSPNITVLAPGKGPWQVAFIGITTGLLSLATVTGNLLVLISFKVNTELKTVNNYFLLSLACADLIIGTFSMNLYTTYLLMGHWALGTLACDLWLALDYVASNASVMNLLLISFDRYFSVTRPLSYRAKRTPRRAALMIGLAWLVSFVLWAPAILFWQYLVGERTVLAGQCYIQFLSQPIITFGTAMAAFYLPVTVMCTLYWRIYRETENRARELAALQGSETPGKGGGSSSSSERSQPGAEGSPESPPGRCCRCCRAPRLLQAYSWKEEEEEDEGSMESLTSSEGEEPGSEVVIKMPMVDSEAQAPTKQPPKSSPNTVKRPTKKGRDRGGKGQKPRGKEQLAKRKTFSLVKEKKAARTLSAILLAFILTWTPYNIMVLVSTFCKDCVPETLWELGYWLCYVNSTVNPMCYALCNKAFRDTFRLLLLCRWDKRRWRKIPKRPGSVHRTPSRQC
Numbers without * were called inactive; nt = not tested or not shown.

SMILES	M1 ag	Cav32 inh	PTK2B oligo ant	M1 antagonist
CCOc1cc(/C=C(\C#N)c2[nH]nc(N)c2C#N)ccc1O	nt	0.0187	-3.14*	nt
Cc1ccc2nc3c(cc(C#N)c(=N)n3CC3CCCO3)c(=O)n2c1 (centres undefined)	9.01*	nt	nt	-1.38
O=C(CC(c1ccccc1)c1ccccc1)OCn1nnc2ccccc2c1=O	nt	-4.94*	0.09	nt
CCCCOc1ccccc1NC(=O)c1ccco1	-1.01	-4.46*	-1.37	-0.105
O=C(NC1CCCC1)c1nc2c(nnn2Cc2ccccc2Cl)c(=O)[nH]1	nt	-3.42*	-0.56	nt
O=C(N/N=C/c1cccc([N+](=O)[O-])c1)C1CC1c1ccccc1 (centres undefined)	nt	nt	-0.05	nt
COc1ccc(CCNC(=O)Cc2ccc(OCc3ccccc3)c(OC)c2[N+](=O)[O-])cc1OCc1ccccc1	nt	nt	0.36	nt
O=C(c1ccccc1C(=O)N1CCN(c2ccc(F)cc2)CC1)N1CCN(c2ccc(F)cc2)CC1	0.435	-4.11*	0.65	0.0663
N#CC12CCCCC1CC1CCCCC1(C#N)N2Cc1cccnc1 (centres undefined)	-0.666	0.187	0.99	-0.944
O=C(O)C1=C[C@H](c2ccc(F)cc2)C[C@H](OCc2ccc(CO)cc2)O1	nt	0.0786	nt	nt
Cc1cccc(-n2nnc(C(=O)N3CCc4ccccc4C3)c2N)c1	1.93	-4.67*	-0.4	-0.874
CSCc1ccc(C(=O)Nc2cccc(C)c2C)cc1	nt	nt	-0.44	nt
O=C(Nc1ccc(N2CCCC2)cc1)c1ccccc1F	nt	0.779	1.23	nt
C1CNCCOCCNCCN1	nt	1.07	0.16	nt
COc1cccc(Oc2cncnc2-c2ccc(OC)cc2O)c1	nt	-3.86*	-1.79	nt
Cc1ccccc1OCC(=O)N/N=C/c1ccc(Sc2nc3ccccc3s2)o1	nt	-6.85*	0.19	nt
O=C(/C=C/c1ccc(O)c(O)c1)O[C@H](Cc1ccc(O)c(O)c1)C(=O)O	nt	0.787	nt	nt
COc1ccc(S(=O)(=O)Nc2ccccc2OC)cc1C	-0.406	-0.0476	-0.19	-0.237
Cc1ccc(C(C(=O)NC2CCCC2)N(Cc2ccco2)C(=O)CCC(=O)Nc2cc(C)on2)cc1 (centres undefined)	nt	-2.47	-1.07	nt
Cn1nnnc1Sc1nc(-c2cccnc2)nc2ccccc12	0.115	nt	nt	0.0416
O=C(Nc1ccccc1C(=O)OCC(=O)N1CCc2ccccc2C1)c1ccco1	2.45	-1.58	-1	-0.0644
CN=C(Nc1cc(Cl)ccc1Cl)SC1CC(=O)N(c2ccc(C(=O)OC)cc2)C1=O (centres undefined)	nt	-0.211	0.04	nt
CCOC(=O)c1ccc2c(c1)nc(SCc1cn3ccsc3n1)n2CC	0.401	0.0344	-1.8	0.984
C=CCCCCCCCCc1nc(=S)[nH][nH]1	nt	-5.19*	0.25	nt
C=CCn1c(COc2ccc(Cl)cc2)nnc1SCc1ccc(C#N)cc1	nt	-7.73*	-0.51	nt
SMILES	M1 ag	Cav32 inh	PTK2B oligo ant	M1 antagonist
Cc1ccc(S(=O)(=O)N2CCOCC2)cc1NC(=O)c1cc2c(s1)CCC2	nt	nt	-0.29	nt
CC1CCN(C(=O)CSCC(=O)Nc2nc(-c3cccs3)cs2)CC1	-0.195	-5.69*	nt	-0.961
CSc1nc(Oc2ccc3ccccc3c2)c2ccccc2n1	nt	-2.61	0.69	nt
CCOC(=O)c1cccc(NC(=O)CN(c2ccc(OC)cc2)S(=O)(=O)c2c(C)noc2C)c1	5.85	-4.88*	-0.99	0.457
Cc1ccc(C)c(NC(=S)NNC(=O)c2csc3c2CCCC3)c1	nt	-5.31*	0.4	nt
CC(=O)N(Cc1ccc2c(c1)OCO2)C1CC(=O)N(CCc2ccccc2)C1=O (centres undefined)	0.144	1.03	-0.63	0.828
CCCCCCn1c(N2CCN(c3ccccc3)CC2)nc2c1c(=O)[nH]c(=O)n2C	nt	-5.71*	0.06	nt
Cn1cccc1/C=C1\CC(C(C)(C)C)C/C(=C\c2cccn2C)C1=O (centres undefined)	nt	-9.06*	0.34	nt
CCOC(=O)c1cnc2ccc(C)cc2c1Nc1ccc(N2CCOCC2)cc1	nt	-0.0284	-3.05*	nt
N#CC(C(=O)NC1CCCCC1)c1nc2ccccc2nc1N1CCOCC1 (centres undefined)	84.1*	nt	nt	1.65
CCCCNS(=O)(=O)c1ccc2nc(SCC(=O)c3ccccc3OC)[nH]c2c1	nt	-4.02	-1.82	nt
COC(=O)c1c(NS(=O)(=O)c2ccc3ccccc3c2)sc2c1CCCC2	nt	-3.63	-0.81	nt
CCOC(=O)c1sc(NC(=O)C(CC)OC(=O)C(CC(C)C)NC(=O)c2ccccc2)nc1C (centres undefined)	nt	-4.04*	-1.96	nt
CC(CCc1ccccc1)NC(=O)c1cccs1 (centres undefined)	nt	0.16	-0.1	nt
Cn1c(N2CCOCC2)nc(-c2ccccc2)c1-c1ccccc1	0.321	-1.15	-0.29	0.225
